Experimental findings from PubChem BioAssay (NCATS) are described below.

Molecules are shown by their SMILES. Several values for one entry are separate records, joined by “and”; a condition that tells them apart may be missing. Equal entries are not always repeated. Results filed as inconclusive are left out. Values without a mark were called inactive. Activity calls are given as the source filed them. The call rests on the fitted dose curve; in most records, active means well fitted curve in the direction sought with a large enough effect; inconclusive means small, poorly fitted or top-dose-only effect, or another doubt; inactive means no such curve, though single readings can be large; an effect the other way counts as inactive or inconclusive.

The test system of test [1] is MKL-1. Kind of test: qHTS assay to identify novel small-molecules to repurpose for Merkel cell carcinoma treatment (AID 1296009). Further: nearly all actives have a fitted effect of over 60% in size. The conditions noted are these: MCC and control cell lines, CellTiter-Glo viability, 72 h; series mostly up to 46 µM. Summed up: (§1)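 Cells were treated for 72 hr at 37 degree celsius with compounds in 8- or 11-point dose response. Viability was read by CellTiter-Glo luminescence, normalized to no-cell (cytotoxicity) and DMSO controls.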
In general terms: Quantitative high-throughput screening tests each substance at several concentrations.

Test [2] concerns MKL-2. The description is as above. As to conditions: MCC and control cell lines, CellTiter-Glo viability, 72 h; series mostly up to 46 µM. An outline of the steps:
as §1
(In general: In ATP-based viability assays light output follows the ATP content of the culture.)

Test [3] deals with WaGa. The test is described as above. The conditions noted are these: MCC and control cell lines, CellTiter-Glo viability, 72 h; series mostly up to 46 µM. An outline of the steps:
as §1

The subject of test [4] is C33A. Kind of test: Primary qHTS to identify gynecologic anti-cancer compounds using libraries of approved drugs and bioactive compounds (AID 1345084). Further: nearly all actives have a fitted effect of over 55% in size. The conditions noted are these: Gynecologic cancer cell panel viability, ATPlite luminescence, 48 h; series mostly up to 57.5 µM. An outline of the steps:
(§2)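 Cytotoxicity screen measuring ATP content by luciferase luminescence. Each compound is applied at five concentrations for 48 h at 37 C with 5% CO2.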

The subject of test [5] is CASKI. The description is as above. As to conditions: Gynecologic cancer cell panel viability, ATPlite luminescence, 48 h; series mostly up to 57.5 µM. An outline of the steps: as §2
The subject of test [6] is Es-2. The test is described as above. The conditions noted are these: Gynecologic cancer cell panel viability, ATPlite luminescence, 48 h; series mostly up to 57.5 µM. An outline of the steps:
as §2

Test [7] concerns HeLa. Described as above. As to conditions: Gynecologic cancer cell panel viability, ATPlite luminescence, 48 h; series mostly up to 57.5 µM. Summed up:
as §2

Test [8] deals with Hek293T. The test is described as above. The conditions noted are these: Gynecologic cancer cell panel viability, ATPlite luminescence, 48 h, control line for the selectivity index; series mostly up to 57.5 µM. Summed up: as §2
The subject of test [9] is JEG-3. The description is as above. The conditions noted are these: Gynecologic cancer cell panel viability, ATPlite luminescence, 48 h; series mostly up to 57.5 µM. An outline of the steps: as §2
Test [10] has as its system OV90. The description is as above. The conditions noted are these: Gynecologic cancer cell panel viability, ATPlite luminescence, 48 h; series mostly up to 57.5 µM. Summed up:
as §2

Test [11] concerns PA-1. The test is described as above. The conditions noted are these: Gynecologic cancer cell panel viability, ATPlite luminescence, 48 h; series mostly up to 57.5 µM. An outline of the steps: as §2
Test [12] relates to Tov-21-G. The test is described as above. The conditions noted are these: Gynecologic cancer cell panel viability, ATPlite luminescence, 48 h; series mostly up to 57.5 µM. Summed up:
as §2

The test system of test [13] is Tov112D. Described as above. The conditions noted are these: Gynecologic cancer cell panel viability, ATPlite luminescence, 48 h; series mostly up to 57.5 µM. An outline of the steps: as §2
Test [14] concerns UISO. Kind of test: qHTS assay to identify novel small-molecules to repurpose for Merkel cell carcinoma treatment (AID 1296009). Further: nearly all actives have a fitted effect of over 60% in size. As to conditions: MCC and control cell lines, CellTiter-Glo viability, 72 h; series mostly up to 46 µM. Summed up: as §1
The subject of test [15] is SKOV3. The test is described as follows: Primary qHTS to identify gynecologic anti-cancer compounds using libraries of approved drugs and bioactive compounds (AID 1345084). Further: nearly all actives have a fitted effect of over 55% in size. As to conditions: Gynecologic cancer cell panel viability, ATPlite luminescence, 48 h; series mostly up to 57.5 µM. Summed up: as §2
A short description of test [16]: Drug repurposing screens with cells derived from glioblastoma tumor samples (AID 1345199). Further: nearly all actives have a fitted effect of over 40% in size. On activity, negative = cell killing: on the % scale 0 is the no-effect control and ±100 the full control effect. As to conditions: GBM patient neurospheres viability, ATP luminescence, 48 h. An outline of the steps: (§3)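 Four patient lines of CD133+ GBM neurospheres were screened at several concentrations; hits were retested in those lines plus three slower-growing GBM lines, using 48-hour treatment and ATP-based viability.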

Test [17] relates to astro. The description is as above. The conditions noted are these: viability, ATP luminescence, 48 h; series mostly up to 45.9 µM. An outline of the steps:
as §3

A short description of test [18]: qHTS assay to identify inhibitors of the type 1 interferon - major histocompatibility complex class I in skeletal muscle: Counter screen cell viability and HiBit confirmation (AID 1347412). Further: nearly all actives have a fitted effect of over 60% in size. The conditions noted are these: iHSKM muscle cells + IFN-b, HiBiT or CellTiter-Glo, 24 h; HiBiT. Summed up: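 CRISPR HLA-B*08:01-HiBit immortalized human myoblasts (C25cl48) stimulated with 4 ng/ml IFN-beta and compounds (12-point 1:3, top 46 uM final) for 24 h at 37 C. Duplicate plates read by HiBit lytic luminescence or CellTiter Glo ATP.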

In test [19] the test system is CAOV3. Kind of test: Primary qHTS to identify gynecologic anti-cancer compounds using libraries of approved drugs and bioactive compounds (AID 1345084). Further: nearly all actives have a fitted effect of over 55% in size. As to conditions: Gynecologic cancer cell panel viability, ATPlite luminescence, 48 h; series mostly up to 57.5 µM. Summed up:
as §2

The subject of test [20] is NIH3T3. Kind of test: qHTS assay to identify novel small-molecules to repurpose for Merkel cell carcinoma treatment (AID 1296009). Further: nearly all actives have a fitted effect of over 60% in size. The conditions noted are these: MCC and control cell lines, CellTiter-Glo viability, 72 h; at 44.8 µM (top of the series) unless noted. Summed up:
as §1

Where [21] appears, read: at 46.1 µM (top of the series), tumour line C.
[22] abbreviates: at 45.9 µM (top of the series), tumour line B.
The mark [23] stands for this setting: at 45.9 µM (top of the series), tumour line D.
[24] abbreviates: at 46 µM (top of the series), tumour line A.
Potency means the concentration at half of the fitted maximal effect.

As to `COc1cc2ncnc(-n3nc(-c4ccccn4)nc3N)c2cc1OC`, the Potency entry in [1], in [2], in test [3], in test [4], in test [5] and in test [6] was “inactive” in each case. In addition, the Potency entry in test [7], in test [8], in test [9], in test [10], in test [11] and in [12] was “inactive” each time. The Potency result in test [13] was “inactive”.
For `C=C1C(=O)OC2C=C(C)CCC=C(C)CCC12` (centres undefined), the Potency result in test [1] and in test [14] was “inactive” each time.
Take `CC1(C)CCC(CN2CCN(c3ccc(C(=O)NS(=O)(=O)c4ccc(NCC5CCOCC5)c([N+](=O)[O-])c4)c(Oc4cnc5[nH]ccc5c4)c3)CC2)=C(c2ccc(Cl)cc2)C1`: the Potency result in test [1], in test [14], in test [3], in test [4], in test [5] and in [6] was “inactive” in each case. Also, the Potency result in test [7], in [8], in [10], in test [11], in test [15] and in test [12] was “inactive” each time. Further, the Potency result in test [13] is “inactive”.
Turning to `COc1cc2ncnc(Nc3ccc(F)c(Cl)c3)c2cc1OCCCN1CCOCC1`, the Potency in [2] is 13.3 µM (active); in [14], 26.6 µM (active); in [15] it was 10 µM (active); in test [16] (tumour line A), 5.62 µM (active); in test [16] (tumour line B) it was 17.8 µM (active); in test [16] (tumour line D) it was 8.91 µM (active). Moreover, the Potency in test [17] was 20 µM (active). Moreover, the Potency result in [4], in [5], in test [6], in [7], in [8] and in test [9] was “inactive” each time. Also, the Potency result in test [10], in test [11] and in test [13] was “inactive” each time. Also, the activity, negative = cell killing in [16] (setting [21]) is -12.4%.
For the compound `c1ccc2c(-c3cnn4cc(-c5ccc(N6CCNCC6)cc5)cnc34)ccnc2c1`, the figures for the Potency in [1] and in [18] were 2.96 µM (active) and 7.87 µM (active), respectively.
Regarding `COCCOC(=O)C1=C(C)NC2=C(C(=O)CC(c3ccccc3OC)C2)C1c1cccc(O)c1` (centres undefined), the Potency entry in test [1], in test [4], in test [5], in test [6], in test [8] and in [9] was “inactive” each time. For the same compound, the Potency entry in test [10], in [11], in [12] and in [13] was “inactive” in each case.
For `CCC(=O)NC[C@H](Cc1ccc(OCCc2nc(-c3ccccc3)oc2C)cc1)NC(C)=CC(=O)c1ccc(C(F)(F)F)cc1`, the results for the Potency in [1] and in test [3] were 7.43 µM (active) and 4.69 µM (active), respectively.
Consider `O=C(CCc1ccc(O)cc1)c1c(O)cc(O)cc1O[C@@H]1O[C@H](CO)[C@H](O)[C@H](O)[C@H]1O`, for which the Potency result in test [1], in test [14] and in [3] was “inactive” each time.
As to `COc1ccc2cc(-c3nc(-c4ccc(S(C)=O)cc4)[nH]c3-c3ccncc3)ccc2c1` (centres undefined), the Potency entry in test [1], in test [14], in test [3], in [4], in test [5] and in test [6] was “inactive” in each case. Besides, the Potency result in test [7], in test [8], in test [9], in test [10], in [11] and in [12] was “inactive” in each case. Besides, the Potency entry in test [13] was “inactive”.
For `Clc1cc(Cl)cc(CNc2ncncc2-c2ccc3c(c2)OCO3)c1`, the Potency result in [2] is “inactive”.
Consider `CC(C)C(=O)Nc1ncc(-c2cc(C(F)F)nn2-c2c(Cl)cccc2Cl)s1`, for which the Potency entry in test [1], in [3], in test [4], in [5], in [6] and in test [8] was “inactive” each time. Further, the Potency entry in [9], in [10] and in test [15] was “inactive” each time.
For `CN(C)Cc1ccc(-c2nc3cccc4c3n2CCNC4=O)cc1`, the Potency result in test [1], in test [14], in [3], in test [4], in test [5] and in test [7] was “inactive” throughout. Also, the Potency entry in test [9], in test [10], in [15] and in [13] was “inactive” throughout.
Consider `CC=CCC(C)C(O)C1C(=O)NC(CC)C(=O)N(C)CC(=O)N(C)C(CC(C)C)C(=O)NC(C(C)C)C(=O)N(C)C(CC(C)C)C(=O)NC(C)C(=O)NC(C)C(=O)N(C)C(CC(C)C)C(=O)N(C)C(CC(C)C)C(=O)N(C)C(C(C)C)C(=O)N1C` (centres undefined), for which the Potency entry in test [1] and in test [3] was “inactive” in each case.
Regarding `CCOC(CN1C(=O)[C@](CC(=O)Nc2ccc(C)cc2)(NC(=O)Nc2ccc(C)cc2)c2ccccc21)OCC`, the Potency result in test [1], in [14] and in test [3] was “inactive” each time.
Regarding `Cc1cnc(C(=O)O)c[n+]1[O-]`, the Potency result in test [1], in test [14], in [3] and in [17] was “inactive” throughout. Also, the activity, negative = cell killing is -12.7% and -17.2% and -5.56% in test [16] (setting [22]); -2.04% and 1.27% and -4.74% in test [16] (setting [23]); -14.3% and -47.1% in test [16] (setting [24]); -29.9% and -17.2% and -16.5% in test [16] (setting [21]).
As for `CO[C@@H](C(=O)N1Cc2[nH]nc(NC(=O)c3ccc(N4CCN(C)CC4)cc3)c2C1)c1ccccc1`, the Potency result in test [2] and in [14] was “inactive” throughout.
As for `CC1(C)O[C@H]2C[C@@H]3[C@H]4CCC5=CC(=O)C=C[C@]5(C)[C@@]4(F)[C@@H](O)C[C@]3(C)[C@]2(C(=O)CO)O1`, the values for the Potency in test [1] and in test [3] were 18.7 µM (active) and 13.2 µM (active), respectively. Also, the Potency result in test [14] was “inactive”. The activity, negative = cell killing in test [16] (setting [22]) was -4.78%; in test [16] (setting [23]), 5.68%; in test [16] (setting [24]), -11.2%; in [16] (setting [21]), 3.17%.
For `Oc1ccc(C2=Cc3ccc(O)cc3OC2)cc1`, the values for the Potency in test [1] and in test [3] were 2.96 µM (active) and 2.35 µM (active), respectively.
As to `Clc1ccc(Cn2c(CN3CCCC3)nc3ccccc32)cc1`, the Potency entry in test [1], in test [3], in test [4], in test [19], in test [5] and in test [6] was “inactive” each time. In addition, the Potency entry in [7], in [8], in test [9], in test [10], in [11] and in test [15] was “inactive” each time. Besides, the Potency entry in test [12], in [13] and in test [17] was “inactive” in each case. Moreover, the activity, negative = cell killing is -7.94% in test [16] (at 20 µM (top of the series), tumour line C) and -28.4% in test [16] (at 21.2 µM (top of the series), tumour line B). In addition, in [16] (tumour line A), the Potency was 2.51 µM (active).
Regarding `COC(=O)C1=CO[C@@H](O)[C@@H]2C(CO)=CC[C@@H]12`, in [2], the Potency is 9.35 µM (active). In addition, the result in test [20] was inactive.
